A selection: hits, their analogues and other compounds. The true share with any hit is near 5.9%.
RORg inh: inhibitors of mouse ROR gamma transcriptional activity. P51450. Drosophila S2 Gal4-RORgamma UAS-luciferase reporter, 20 h. Potency, µM (highest dose often 53.6 µM), most hits filed as inhibitors. 5.4% of 310,000 active. AID 2551; further: nearly all actives have a fitted effect of over 60% in size
Target sequence (P51450 whole entry, looked up, the tested form may be a part): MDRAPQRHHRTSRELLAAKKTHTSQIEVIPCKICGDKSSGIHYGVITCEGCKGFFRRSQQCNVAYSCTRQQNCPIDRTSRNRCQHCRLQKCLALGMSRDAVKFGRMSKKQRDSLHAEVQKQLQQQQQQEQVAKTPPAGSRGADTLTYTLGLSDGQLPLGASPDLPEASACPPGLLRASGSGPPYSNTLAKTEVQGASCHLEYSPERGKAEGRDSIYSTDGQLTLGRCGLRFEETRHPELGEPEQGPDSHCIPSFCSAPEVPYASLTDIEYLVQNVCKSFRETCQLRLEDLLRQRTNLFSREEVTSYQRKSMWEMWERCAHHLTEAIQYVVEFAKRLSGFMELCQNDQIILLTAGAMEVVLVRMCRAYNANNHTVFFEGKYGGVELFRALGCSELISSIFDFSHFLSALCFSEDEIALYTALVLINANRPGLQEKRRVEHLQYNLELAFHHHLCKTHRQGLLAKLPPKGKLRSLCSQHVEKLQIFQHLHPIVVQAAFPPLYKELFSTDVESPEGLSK
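Luminescence from a UAS-regulated Photinus luciferase reporter in stably transfected Drosophila Schneider cells is measured; decreased signal marks ROR gamma inhibition. Fusion expression is induced by 700 uM copper sulfate for 20 hr.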
GLP1R cytotox: cytotoxicity counter-screen for GLP-1 receptor inverse agonists | HEK293 cAMP-luciferase reporter cells, luminescence, 24 h | Potency, µM (titrated, usually from 38.3 µM), hits mostly inhibitors | 0.13% of 410,000 active | AID 624418;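 further: loss of luciferase light is scored as toxicity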
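A 23 nL compound transfer followed 12 hours of cell culture at 37 deg C; exposure then lasted 24 hr. Luciferase assay detection reagent was dispensed and plates read for luminescence after a 12 min room-temperature wait.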
GLP1R inv ag: GLP-1 receptor (human) inverse agonism | Potency, µM (highest dose often 38.3 µM), hits mostly inhibitors | 1.6% of 410,000 active | AID 624417 | HEK293 GLP-1R CRE-luciferase, luminescence, 24 h; GLP-1R form is constitutively active; further: nearly all actives have a fitted effect of over 55% in size
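Stable HEK293 clone (constitutively active GLP-1R + cAMP-response luciferase); 200 cells/uL plated, 12 h pre-culture, compound 24 hr, 37 deg C/5% CO2; detection reagent 12 min RT; luminescence.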
GLP1R ag: activates the human GLP-1 receptor; HEK293 GLP-1R CRE-luciferase, luminescence, 4-6 h; cells express a hypersensitive GLP-1R form; P43220; 0.007% of 380,000 active; Potency, µM (titrated, usually from 45.6 µM), usual class: activators; AID 624172
VP16 counter: Gal4-VP16 reporter inhibition counter-screen; Drosophila S2 Gal4-VP16 UAS-luciferase, luminescence, 20 h; Potency, µM (highest dose often 53.6 µM), hits mostly inhibitors; 3.5% of 310,000 active; AID 2546;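 further: Gal4-VP16 expression switched on by copper sulfate through the metallothionein promoter; nearly all actives have a fitted effect of over 50% in size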
Of the large screens only hits and unclear results are named; the others gave an inactive call. The call rests on the fitted dose curve; in most records, active means well fitted curve in the direction sought with a large enough effect; inconclusive means small, poorly fitted or top-dose-only effect, or another doubt; inactive means no such curve, though single readings can be large; an effect the other way counts as inactive or inconclusive.

CCOc1ccccc1NC(=O)c1cc(S(=O)(=O)NC2CCCC2)ccc1F	GLP1R inv ag 6.3µM (no result: RORg inh, GLP1R ag, VP16 counter)
COc1cccc(CNC(=O)C(C)n2ccc3cc(S(=O)(=O)N4CCCCCC4)ccc32)c1 (stereo not given)	GLP1R inv ag 13µM
CC1CCN(C(=O)c2ccc(NC(=O)c3nsc4ccccc34)cc2)CC1	none (no result: RORg inh, GLP1R ag, VP16 counter)
CC1CCc2onc(C(=O)N3CCN(c4ccccc4)CC3)c2C1 (stereo not given)	none (no result: RORg inh, GLP1R ag, VP16 counter)
O=C1c2ccsc2SCCN1Cc1cccc(Cl)c1	GLP1R inv ag 13µM
Cc1cc(C)c(NC(=O)CSc2nc(COc3ccccc3)nc3ccccc23)c(C)c1	RORg inh inconclusive, VP16 counter 16µM
c1ccc(Nc2nc(-c3ccccn3)cs2)cc1	RORg inh 3.5µM, GLP1R cytotox 3.2µM, GLP1R inv ag 5.6µM, VP16 counter 10µM
CN(c1ccccc1)S(=O)(=O)c1ccc(NC(=S)NC(=O)C2CC2)cc1	RORg inh 11.2µM, GLP1R inv ag inconclusive, VP16 counter inconclusive
Cc1ccc(-n2cc(CNCCCn3cccn3)c(-c3cccc(C)c3)n2)cc1	GLP1R cytotox inconclusive, GLP1R inv ag inconclusive
CCC(=O)/C=C/C1C(C)=CCCC1(C)C (stereo not given)	none (no result: GLP1R cytotox, GLP1R inv ag, GLP1R ag)
COc1cccc(Cn2c(CNS(=O)(=O)c3ccc4c(c3)CCCC4)nc3cccnc32)c1	none (no result: RORg inh, GLP1R ag, VP16 counter)
Cc1ccnc(NC(=O)c2cc(-c3ccc(Cl)s3)nc3ccccc23)c1	GLP1R inv ag 7.9µM (no result: RORg inh, VP16 counter)
O=C(CSc1nc2c(oc3ccccc32)c(=O)n1Cc1ccco1)Nc1ccccc1Cl	none (no result: RORg inh, GLP1R ag, VP16 counter)
N/C(Cn1cncn1)=N\NC(=O)C(=O)Nc1ccc(Cl)cc1Cl	RORg inh 10µM, GLP1R cytotox inconclusive, VP16 counter inconclusive
CO[C@@H]1COC(=O)[C@H]2CCCN2C(=O)C/C=C\[C@@H](C)[C@H](OC)COC(=O)[C@H]2CCCN2C(=O)C/C=C\[C@H]1C	none (no result: GLP1R cytotox, GLP1R inv ag, GLP1R ag)
C/C1=C\[C@@H](O)C(C(C)C)C(OC(=O)c2ccc(O)cc2)C/C(C)=C/CC1 (stereo not given in full)	VP16 counter inconclusive (no result: GLP1R cytotox, GLP1R inv ag, GLP1R ag)
C[C@@H](C(=O)Nc1ccc2ccccc2c1)[C@@H]1C[C@@]1(C)[C@@H](NS(=O)(=O)c1ccccc1)c1ccccc1	none (no result: GLP1R cytotox, GLP1R inv ag, GLP1R ag)
Cc1ccc(Cn2ccc(=O)c(Cc3c(Cl)cccc3Cl)c2C)cc1	GLP1R inv ag inconclusive
COc1cc(NC(=O)Cn2nc(C(F)(F)F)c(Br)c2C)cc([N+](=O)[O-])c1	RORg inh inconclusive, GLP1R inv ag inconclusive, VP16 counter 18µM
CCCn1c(-c2ccc(F)cc2)nc2c(NCCN3CCCCC3)nc(C)nc21	none (no result: GLP1R cytotox, GLP1R inv ag, GLP1R ag)
O=C(Nc1nnc(-c2ccncc2)o1)c1ccccc1	RORg inh 3.2µM, VP16 counter 5µM
COc1ccc(/C=N/Nc2nc3ccccc3[nH]2)c(OC)c1OC	RORg inh 13µM
COC(=O)c1[nH]c2ccc(C)cc2c1NC(=O)CN1CCN(C(=O)c2ccccc2)CC1	GLP1R cytotox inconclusive
Cc1c2ccccc2c(CSC(=N)N)c2ccccc12	RORg inh 11µM, VP16 counter inconclusive (no result: GLP1R cytotox, GLP1R inv ag, GLP1R ag)
Cc1ccc(C)c(N2CCN(c3nc4ccccc4n4nnnc34)CC2)c1	none (no result: RORg inh, GLP1R ag, VP16 counter)
COCC#Cc1ccc(C2C(C)CCC3C(=O)N4C(CCC(C)C4c4ccc(C#CCOC)cc4)C(=O)N32)cc1 (stereo not given)	none (no result: GLP1R cytotox, GLP1R inv ag, GLP1R ag)
COc1cccc2cc(C(=O)Nc3ccc(C)cc3)c(=O)oc12	none (no result: RORg inh, GLP1R ag, VP16 counter)
COc1ccc2[nH]c3c(c2c1)CCN1C(=O)C(CC(=O)NCCC2=CCCCC2)C[C@H](C(=O)N(C(C)C)C(C)C)[C@@]31C (stereo not given in full)	GLP1R cytotox inconclusive, GLP1R inv ag 10µM (no result: RORg inh, VP16 counter)
O=C(NC1=NCCS1)c1sc2ccccc2c1Cl	RORg inh inconclusive, VP16 counter inconclusive
CCc1cccc(C)c1NC(=S)NCC1CCN(c2ccc(OC)cc2)C1 (stereo not given)	RORg inh 6.31µM, GLP1R inv ag inconclusive, VP16 counter 7.08µM
C/C(CC1CC2=C(CC1(C)C)C(C)(C)CCC2)=N\NC(N)=S (stereo not given)	RORg inh 2µM, GLP1R cytotox inconclusive, GLP1R inv ag inconclusive, VP16 counter 3.2µM
CNC(=O)C1CCN(C(=O)N2CC(C)Oc3ccc(Cl)cc32)CC1 (stereo not given)	none (no result: RORg inh, GLP1R ag, VP16 counter)
Cc1cc(S(=O)(=O)n2ccnc2C(C)C)cc([N+](=O)[O-])c1C	none (no result: RORg inh, GLP1R ag, VP16 counter)
Cc1ccc(S(=O)(=O)c2cc3c(=O)n4ccccc4nc3n(Cc3ccco3)c2=N)cc1C	RORg inh inconclusive, VP16 counter 18µM
COc1c2c(cc3c1C(CC(O)Cc1ccccc1)N(C)CC3)OCO2 (stereo not given)	GLP1R cytotox inconclusive, GLP1R inv ag inconclusive
Cc1ccc(C)c(N2CCN(C(=O)c3c4c(nc5ccccc35)C(=O)N(C3CCCCC3)C4)CC2)c1	none (no result: RORg inh, GLP1R ag, VP16 counter)

Screening data from PubChem.
